The values that follow come from PubChem BioAssay (EPA / NIEHS).

Holding throughout (settings): mRNA level, 48 h; actives raise or lower the signal
Read-out in assay [1]: Cytochrome P450 (CYP1A1), CYP1A1 (gene 1543)
As to the kind of experiment: LTEA_HepaRG_CYP1A1: Life Technologies and Expression Analysis (LTEA) Assay for Cytochrome P450 (CYP1A1) using HepaRG (AID 2283454). An outline of the steps: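 Differentiated human HepaRG cells, after 48 h plating, exposed in duplicate for 48 h in serum-free induction medium to 8 half-log concentrations up to 100 uM in 0.5% DMSO. CYP1A1 mRNA by qRT-PCR, normalized to ACTB/GAPDH/POLR2A; bidirectional fit versus DMSO.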

Read-out in assay [2]: CFLAR gene, CFLAR (gene 8837)
As to the kind of experiment: LTEA_HepaRG_CFLAR: Life Technologies and Expression Analysis (LTEA) Assay for CFLAR gene using HepaRG (AID 2283455). An outline of the steps: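 Transcript level by qRT-PCR (normalized to ACTB, GAPDH and POLR2A) after 48 h chemical exposure of HepaRG cells, top concentration 100 uM with half-log steps, 0.5% DMSO vehicle, duplicates; fitted bidirectionally against DMSO baseline.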

Read-out in assay [3]: Forkhead box O1 (FOXO1), FOXO1 (gene 2308)
In words: LTEA_HepaRG_FOXO1: Life Technologies and Expression Analysis (LTEA) Assay for Forkhead box O1 (FOXO1) using HepaRG (AID 2283456). In a few lines:
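FOXO1 transcript quantified by qRT-PCR after 48 h chemical exposure (top 100 uM, half-log steps, 0.5% DMSO) of HepaRG cells, housekeeping-normalized (ACTB/GAPDH/POLR2A). Changes fitted in both directions relative to vehicle.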

Read-out in assay [4]: growth arrest and DNA damage 45 (GADD45A), GADD45A (gene 1647)
As to the kind of experiment: LTEA_HepaRG_GADD45A: Life Technologies and Expression Analysis (LTEA) Assay for growth arrest and DNA damage 45 (GADD45A) using HepaRG (AID 2283458). In a few lines: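 HepaRG, 48 h exposure, 8 conc. (top 100 uM, half-log steps), 0.5% DMSO vehicle, duplicates. Read-out: qRT-PCR mRNA level, housekeeping-normalized (ACTB/GAPDH/POLR2A). Curves fit bidirectionally vs DMSO baseline.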

Read-out in assay [5]: Forkhead box O3 (FOXO3), FOXO3 (gene 2309)
In words: LTEA_HepaRG_FOXO3: Life Technologies and Expression Analysis (LTEA) Assay for Forkhead box O3 (FOXO3) using HepaRG (AID 2283459). An outline of the steps: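 FOXO3 transcript measured by qRT-PCR (normalized to ACTB, GAPDH, POLR2A) after 48 h exposure of HepaRG cells in serum-free induction medium. Duplicates, eight half-log concentrations up to 100 uM, 0.5% DMSO; gain or loss fitted against DMSO.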

Read-out in assay [6]: ABC Transporter (ABCB1), ABCB1 (gene 5243)
As to the kind of experiment: LTEA_HepaRG_ABCB1: Life Technologies and Expression Analysis (LTEA) Assay for ABC Transporter (ABCB1) using HepaRG (AID 2283460). An outline of the steps:
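ABCB1 transcript level measured by TaqMan qRT-PCR against three housekeeping genes after 48 h chemical exposure of differentiated HepaRG cells. Top concentration 100 uM, half-log steps, eight points, 0.5% DMSO vehicle; bidirectional fit relative to DMSO.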

Read-out in assay [7]: growth arrest and DNA damage 45 (GADD45B), GADD45B (gene 4616)
In words: LTEA_HepaRG_GADD45B: Life Technologies and Expression Analysis (LTEA) Assay for growth arrest and DNA damage 45 (GADD45B) using HepaRG (AID 2283461). In a few lines: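 Differentiated human HepaRG cells in serum-free induction medium exposed 48 h in duplicate to eight concentrations, top 100 uM, half-log steps, 0.5% DMSO. GADD45B mRNA by TaqMan qRT-PCR, normalized to ACTB, GAPDH, POLR2A; bidirectional fit versus DMSO.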

Read-out in assay [8]: ABC Transporter (ABCC3), ABCC3 (gene 8714)
As to the kind of experiment: LTEA_HepaRG_ABCC3: Life Technologies and Expression Analysis (LTEA) Assay for ABC Transporter (ABCC3) using HepaRG (AID 2283462). An outline of the steps: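 Differentiated human HepaRG cells exposed 48 h in serum-free induction medium, 0.5% DMSO vehicle, 8-point half-log series to 100 uM in duplicate. ABCC3 mRNA by qRT-PCR, normalised to ACTB, GAPDH, POLR2A; bidirectional fit vs DMSO.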

Read-out in assay [9]: ABC Transporter (ABCB11), ABCB11 (gene 8647)
In words: LTEA_HepaRG_ABCB11: Life Technologies and Expression Analysis (LTEA) Assay for ABC Transporter (ABCB11) using HepaRG (AID 2283463). In a few lines:
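ABCB11 transcript levels quantified by TaqMan qRT-PCR against three housekeeping genes after 48 h chemical exposure of HepaRG cultures. Concentrations up to 100 uM in half-log steps, 0.5% DMSO vehicle; both induction and suppression scored.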

Read-out in assay [10]: ABC Transporter (ABCC2), ABCC2 (gene 1244)
As to the kind of experiment: LTEA_HepaRG_ABCC2: Life Technologies and Expression Analysis (LTEA) Assay for ABC Transporter (ABCC2) using HepaRG (AID 2283464). In a few lines: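 Differentiated HepaRG cells in serum-free induction medium exposed 48 h to eight half-log concentrations up to 100 uM, 0.5% DMSO, in duplicate. ABCC2 mRNA measured by qRT-PCR (TaqMan, Fluidigm), normalized to ACTB, GAPDH and POLR2A. Fitted in both directions against DMSO.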

Read-out in assay [11]: Broad substrate specificity ATP-binding cassette transporter ABCG2 (Homo sapiens) (UniProt Q9UNQ0)
In words: LTEA_HepaRG_ABCG2: Life Technologies and Expression Analysis (LTEA) Assay for ABC Transporter (ABCG2) using HepaRG (AID 2283465). In a few lines: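 ABCG2 transcript was quantified by TaqMan qRT-PCR against three housekeeping genes in HepaRG cells. Cells were treated in duplicate for 48 h across an 8-point half-log series up to 100 uM, with 0.5% DMSO vehicle. Gain or loss versus DMSO was fit.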

Read-out in assay [12]: ATP-citrate lyase (ACLY), ACLY (gene 47)
In words: LTEA_HepaRG_ACLY: Life Technologies and Expression Analysis (LTEA) Assay for ATP-citrate lyase (ACLY) using HepaRG (AID 2283466). An outline of the steps:
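ACLY mRNA quantified by qRT-PCR on Fluidigm arrays against three housekeeping genes, after 48 h chemical treatment of HepaRG cells (top concentration 100 uM, half-log steps, 0.5% DMSO vehicle). Up- or down-regulation fitted relative to DMSO.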

Read-out in assay [13]: Peroxisomal acyl-coenzyme A oxidase 1 (ACOX1) gene, ACOX1 (gene 51)
In words: LTEA_HepaRG_ACOX1: Life Technologies and Expression Analysis (LTEA) Assay for Peroxisomal acyl-coenzyme A oxidase 1 (ACOX1) gene using HepaRG (AID 2283467). In a few lines: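 ACOX1 transcript levels were quantified by TaqMan qRT-PCR against three housekeeping genes after 48 h chemical exposure of differentiated human HepaRG cells. Exposure used eight half-log steps topping at 100 uM, 0.5% DMSO vehicle, in duplicate. Bidirectional curve fits were made relative to DMSO.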

Read-out in assay [14]: Alkaline Phosphatase, Placental (ALPP) gene, ALPP (gene 250)
In words: LTEA_HepaRG_ALPP: Life Technologies and Expression Analysis (LTEA) Assay for Alkaline Phosphatase, Placental (ALPP) gene using HepaRG (AID 2283468). In a few lines: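 HepaRG cells plated 48 h, then exposed in duplicate for 48 h in serum-free induction medium to 8-point half-log series from 100 uM in 0.5% DMSO. ALPP mRNA by TaqMan qRT-PCR, normalized to ACTB/GAPDH/POLR2A; bidirectional fit versus DMSO.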

Read-out in assay [15]: Bcl-2 (BAD) gene, BAD (gene 572)
As to the kind of experiment: LTEA_HepaRG_BAD: Life Technologies and Expression Analysis (LTEA) Assay for Bcl-2 (BAD) gene using HepaRG (AID 2283469). In a few lines:
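Read-out: qRT-PCR of BAD mRNA, normalized to three housekeeping genes. Human HepaRG cultures got 48 h chemical exposure in 0.5% DMSO, duplicate eight-point half-log series topping at 100 uM. Gain or loss of signal fitted versus DMSO vehicle.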

Read-out in assay [16]: Bcl-2 (BAX) gene, BAX (gene 581)
In words: LTEA_HepaRG_BAX: Life Technologies and Expression Analysis (LTEA) Assay for Bcl-2 (BAX) gene using HepaRG (AID 2283470). An outline of the steps: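 qRT-PCR read-out of BAX mRNA, normalized to three housekeeping genes, after 48 h chemical exposure of human HepaRG cells in serum-free induction medium; eight-point half-log series, top 100 uM, 0.5% DMSO vehicle; bidirectional fit versus DMSO.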

Read-out in assay [17]: adenosine kinase (ADK) gene, ADK (gene 132)
In words: LTEA_HepaRG_ADK: Life Technologies and Expression Analysis (LTEA) Assay for adenosine kinase (ADK) gene using HepaRG (AID 2283471). An outline of the steps:
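HepaRG (human liver), 48 h chemical exposure, 8-pt half-log series, top 100 uM, 0.5% DMSO vehicle. Readout: ADK mRNA by qRT-PCR vs housekeeping genes; bidirectional curve fit relative to DMSO baseline.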

Read-out in assay [18]: Alpha-fetoprotein (AFP) gene, AFP (gene 174)
In words: LTEA_HepaRG_AFP: Life Technologies and Expression Analysis (LTEA) Assay for Alpha-fetoprotein (AFP) gene using HepaRG (AID 2283472). In a few lines:
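qRT-PCR (Fluidigm TaqMan) readout of AFP transcript, normalized to three housekeeping genes, fitted bidirectionally against 0.5% DMSO baseline. HepaRG cells received chemicals for 48 h in serum-free induction medium, top concentration 100 uM, half-log steps.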

Calls of active or inactive are those of the source. The calls were made as follows: active = hit-call score of the fitted dose curve at least 0.9, where 1 is the maximum; inactive = score below 0.9.

Chain of Broad substrate specificity ATP-binding cassette transporter ABCG2 (Homo sapiens) (Q9UNQ0 whole entry, looked up): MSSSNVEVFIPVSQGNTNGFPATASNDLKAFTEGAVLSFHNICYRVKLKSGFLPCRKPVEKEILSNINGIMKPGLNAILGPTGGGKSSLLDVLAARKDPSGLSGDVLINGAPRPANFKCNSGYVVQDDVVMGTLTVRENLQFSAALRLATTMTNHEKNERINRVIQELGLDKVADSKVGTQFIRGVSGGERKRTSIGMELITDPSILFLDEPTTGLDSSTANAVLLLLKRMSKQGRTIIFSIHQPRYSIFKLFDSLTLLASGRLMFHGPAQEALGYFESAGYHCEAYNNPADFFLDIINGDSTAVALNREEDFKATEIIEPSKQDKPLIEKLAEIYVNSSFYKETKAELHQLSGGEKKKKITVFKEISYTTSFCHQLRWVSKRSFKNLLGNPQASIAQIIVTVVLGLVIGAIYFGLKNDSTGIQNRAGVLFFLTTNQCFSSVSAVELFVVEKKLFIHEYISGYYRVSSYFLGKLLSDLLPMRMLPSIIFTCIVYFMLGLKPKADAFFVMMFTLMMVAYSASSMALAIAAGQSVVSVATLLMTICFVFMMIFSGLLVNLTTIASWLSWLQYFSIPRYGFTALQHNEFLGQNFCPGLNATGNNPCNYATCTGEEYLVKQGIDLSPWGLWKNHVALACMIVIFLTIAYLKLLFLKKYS

Consider `c1cc[n+]2c(c1)-c1cccc[n+]1CC2`, for which, in assay [1], the AC50 is 22.4 µM (active). Further, the call in assay [2], in assay [3], in assay [4], in assay [5], in [6] and in assay [7] was inactive. In addition, the compound was classed as inactive in [8], in assay [9], in assay [10], in assay [11], in assay [12] and in assay [13]. Moreover, the call in [14], in [15], in assay [16], in [17] and in assay [18] was inactive.

As a reminder, the AC50 is the concentration giving half of the maximal activity seen.
